# Source: PubChem
# MPTP inh – mitochondrial permeability transition pore inhibitors, primary screen, biochemical, isolated mouse mitochondria, absorbance. 360,000 tested, 1.4% active. Ca2+ swelling absorbance, 30 min. AID 602449, 2012. inhibition, % at 10 µM;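 active = inhibition of 50% or more, scaled per plate between neutral and stimulator controls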;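 note: 0% = DMSO wells given calcium and 100% = 1 mM EGTA wells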
# CSC inhib – cancer stem cell viability inhibitors, primary screen, luminescence. cancer stem cell-like cells viability. inhibition, % at 7.5 µM. 300,000 tested, 1.1% active. AID 2717, 2010; in the data active = inhibition above about 75%; inconclusive = no clear call, values can overlap the other calls; tested in HMLE shEcad cells
# Calb FLC – C. albicans growth inhibition with fluconazole, primary screen, CaCi-2 strain, Alamar Blue fluorescence; growth inhibition, % (test concentration not listed); 300,000 tested, 0.57% active; C. albicans CaCi-2 (fluconazole-resistant clinical isolate) + fluconazole, 48 h;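 active = growth inhibition above about 58% in most replicates, limit read from the data, passing the limit was not always enough; inconclusive = exactly half the replicates above a set limit; inactive = most replicates below a set limit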;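 note: all wells also contain fluconazole at 8 µg/ml as a sub-toxic cotreatment; 0% = median of DMSO wells and 100% = median of geldanamycin control wells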
# Mdm2-MdmX inh – inhibitors of human Mdm2-MdmX association, primary screen, cell-based, luminescence, split luciferase, SaOS-2, uHTS | 330,000 tested, 3% active | SaOS-2 split-luciferase Mdm2/MdmX complementation | Protein Mdm4 (Homo sapiens) + E3 ubiquitin-protein ligase Mdm2 (Homo sapiens), … | AID 485346, 2010 | inhibition, % at 8 µM;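 active = inhibition of at least 50% at 8 µM in the primary screen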
# Beta apoptosis – inhibitors of cytokine-induced beta cell apoptosis, primary screen, luminescence | INS-1E cytokine-induced death, ATP luminescence, 48 h; percent of positive-control rescue, neutral wells zero | protection from apoptosis, % (no concentration beside the values) | 300,000 tested, 0.8% active;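 active = Every replicate reaches about 75%, or at least half do and their mean reaches it too, limit read from the data; inconclusive = At least half of replicates reach the limit but their mean does not; inactive = Under half of replicates reach the limit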;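 note: 0% = cytokine-treated negative control wells and 100% = positive control rescue; higher means more ATP so stronger rescue from cytokine killing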
# SKKanGAS inh – S. pyogenes SKKanGAS growth inhibitors in kanamycin, primary screen, streptokinase expression inhibitor project, SKKanGAS strain, BacTiter-Glo luminescence | 6 h | inhibition, % at 7.5 µM | 300,000 tested, 1.3% active;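 active = mean replicate score, as percent of positive control median, at least 50; inconclusive = mean below 50 but one replicate at or above 50; inactive = mean and every replicate below 50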;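 note: strain carries kanamycin resistance gene driven by streptokinase promoter and grows in 40 µg/ml kanamycin; loss of luminescence reflects streptokinase promoter inhibition or plain growth inhibition; 0% = median of DMSO wells and 100% = positive control at its reference dose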
# Mdm2-MdmX conf – Mdm2-MdmX complex disruptors, retested hits, confirmation, luminescence, single concentration; AID 489028, 2010; inhibition, % at 8 µM; Mdm2-MdmX binding, luminescent assay; 10,000 tested, 55% active; shares compounds with Mdm2-MdmX inh; in the data active = inhibition above about 40%
# Full FLuc ctr – full-length luciferase signal inhibition, confirmation, counter-screen for Mdm2/MdmX interaction inhibitor project, cell-based, single concentration, SaOS-2; shares compounds with Mdm2-MdmX inh; SaOS-2 full-length luciferase counterscreen, luminescence; inhibition, % at 8 µM; 6,200 tested, 77% active;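 active = mean inhibition at 8 µM reaching about 37%, which flags the compound as non-specific, limit read from the data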;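 note: p53-null SaOS-2 cells with luciferase driven by a doxycycline-inducible promoter; compound on cells about two nights before reading with doxycycline added after day one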
# Rh123 counter – fluorescence retest of MPTP screen hits in isolated mitochondria, single concentration; 5,000 tested, 78% active; AID 624504, 2012; inhibition, % at 10 µM; membrane potential, Rhodamine 123 fluorescence; shares compounds with MPTP inh; in the data active = inhibition above about 22%;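 note: 0% = DMSO vehicle and 100% = positive control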
# MPTP swell DR – mitochondrial permeability transition pore inhibitors, dose response, biochemical, absorbance, uHTS hits; shares compounds with MPTP inh; isolated mitochondria swelling; IC50, µM; 780 tested, 58% active; AID 651561, 2012; in the data active = IC50 below about 20 µM
# MPTP cs DR – fluorescent counter-screen in isolated mitochondria, dose response, counter-screen for MPTP inhibitor project, biochemical, fluorescence, uHTS hits; 780 tested, 49% active; isolated mitochondria counterscreen, fluorescence read-out; shares compounds with MPTP inh; IC50, µM; in the data active = IC50 below about 80 µM
# Numbers without * were called inactive; i = inactive; ? = inconclusive; . = no result given. Most compounds without a hit are left out; they make up all but 5.4% or so of the library.
SMILES,MPTP inh,CSC inhib,Calb FLC,Mdm2-MdmX inh,Beta apoptosis,SKKanGAS inh,Mdm2-MdmX conf,Full FLuc ctr,others
O=C1Nc2cc(C(=O)NCCN3CCCCCC3)ccc2S/C1=C\c1ccccc1,75.7*,-5.0,1.2,80.8*,1.5,0.7,18.6,.,Rh123 counter=-16.9
Cn1c2c(c(=O)n(C)c1=O)C(C(F)(F)F)(C(F)(F)F)N=C(c1ccc(Cl)cc1)N2,99.1*,.,84.1*,94.4*,139.4*,15.0,90.2*,51.5*,Rh123 counter=84.0*
O=C(/C=C/c1ccccc1)NC(NC(=S)Nc1ccc(Cl)cc1)C(Cl)(Cl)Cl (stereo unspecified),98.7*,35.1,-8.8,60.0*,46.3,63.3*,62.1*,23.7,Rh123 counter=58.0*
C/C(=N\NC(=S)Nc1ccccc1)C1Cc2ccccc2C(=O)O1 (stereo unspecified),7.3,-15.5,16.2,7.6,-0.6,-9.1,.,.,
O=C(NNc1ncnc2sccc12)c1ccc(Cl)cc1,31.5,2.8,-12.7,-11.6,12.8,-19.2,.,.,
CCCCOc1cccc(-c2cc(C(=O)NNC(=S)NCC)c3ccccc3n2)c1,43.0,12.2,32.0,45.1,24.3,-4.5,.,.,
COc1ccc(NC(=O)C2CCN(S(=O)(=O)c3ccc4c(c3)NC(=O)C(C)S4)CC2)cc1 (stereo unspecified),6.8,-6.2,-1.7,10.3,6.3,-0.2,.,.,
COc1ccccc1CNC(=O)CCc1nc2ccccc2c(=O)[nH]1,-3.4,-0.2,2.6,4.5,-2.1,2.5,.,.,
OCCN1CCN(CCCN2c3ccccc3Sc3ccc(C(F)(F)F)cc32)CC1,86.0*,85.5*,.,60.5*,11.4,8.3,26.6,.,Rh123 counter=-18.1
O=C(Nc1cccc(Cl)c1)Nc1csc([N+](=O)[O-])c1,72.0*,?,-1.5,89.5*,126.2*,51.1*,87.3*,39.4*,Rh123 counter=69.4*
Cc1ccc(CNC(=O)c2[nH]c(C(F)(F)F)nc2-c2ccccc2)cc1,-0.9,.,.,.,.,.,.,.,
O=C1CC2(CCN(C(=O)c3c(F)cccc3Cl)CC2)Oc2ccccc21,-1.3,-5.1,-13.9,19.1,-2.1,-8.5,.,.,
O=C(C1CCCCC1C(=O)N1CCCCC1)N1CCCCC1 (stereo unspecified),-0.5,.,.,.,.,.,.,.,
O=C(NCc1cc(C(F)(F)F)ccc1Cl)c1cccc2c1C(=O)c1ccc(N3CCOCC3)cc1S2(=O)=O,0.8,.,.,40.7,42.4,.,.,.,
O=C(/C=C/c1ccccc1)NC(NC(=S)Nc1cc(Cl)ccc1Cl)C(Cl)(Cl)Cl (stereo unspecified),96.9*,?,-7.5,89.4*,10.6,51.9*,87.5*,31.2,Rh123 counter=73.5*
CC1=CC(=O)c2ccccc2C1=O,-1.1,-14.6,.,25.7,-6.6,-3.1,.,.,
CC(C)N1CCC2(CC1)N=C(c1ccc3c(c1)OCO3)CC(c1cc(Cl)ccc1O)N2 (stereo unspecified),69.1*,7.0,-5.3,69.6*,8.6,-12.6,27.0,.,Rh123 counter=-5.8
O=C(NCc1cccc(C(F)(F)F)c1)c1cc(Cl)ccc1Cl,12.0,-3.0,-17.8,21.3,-1.1,12.0,.,.,
N#Cc1ccc(/C=C\c2nccc3c2[nH]c2ccccc23)cc1,92.2*,45.7,-3.9,51.5*,6.3,31.7,34.6,.,Rh123 counter=66.6*
CC(C)[C@@]1(c2ccccc2)ON(c2ccccc2C(F)(F)F)C1=O,.,25.8,.,37.4,-3.0,.,.,.,
CCN(CC)CCCNc1ccc(-c2nnc(-c3ccc(OCC(C)C)cc3)o2)cn1,90.8*,103.1*,3.7,100.4*,13.6,12.5,87.7*,23.9,Rh123 counter=-5.1
CCc1ccc(Nc2nc(N)nc(CSc3nnnn3-c3ccccc3)n2)cc1,-0.4,23.3,-3.7,59.5*,-8.4,-2.9,62.5*,47.7*,
CC(=O)c1sc(NC(=O)C2(F)C(F)(F)C(F)(F)C(F)(F)C(F)(F)C2(F)F)nc1C,94.7*,-11.3,21.3,92.7*,108.6*,32.9,84.5*,28.7,Rh123 counter=91.2*
Cc1c(Cc2ccccc2)c(=O)n2c([nH]c3ccccc32)c1C#N,84.2*,42.3,29.3,61.3*,53.4,16.1,41.6*,57.2*,Rh123 counter=73.9*
CCOc1ccc(NS(=O)(=O)c2cc(NC(=O)c3cccc(C)c3)ccc2Cl)cc1,88.7*,50.6,15.6,51.1*,2.0,20.0,45.8*,78.9*,Rh123 counter=41.2*
SMILES,MPTP inh,CSC inhib,Calb FLC,Mdm2-MdmX inh,Beta apoptosis,SKKanGAS inh,Mdm2-MdmX conf,Full FLuc ctr,others
CC1=C/C(=N\OS(=O)(=O)c2ccccc2)C(C)=CC1=O,98.2*,118.4*,.,96.3*,112.1*,.,83.8*,53.2*,Rh123 counter=100.2*
O=C(NCC1CCCO1)c1nn2c(c1Cl)NC(c1ccc(F)cc1)CC2C(F)(F)F (stereo unspecified),0.1,-15.8,.,.,-5.8,.,.,.,
O=C(Nc1nc2ccc(F)cc2s1)c1ccccn1,.,-6.3,9.5,92.5*,75.7*,97.7*,65.2*,58.2*,
COc1ccc(Cc2nc3ccc(C(=O)NC4CCOC4)cc3o2)cc1OC (stereo unspecified),0.9,.,.,.,.,.,.,.,
CC(C(=O)N(C)C1CCS(=O)(=O)C1)N1C(=O)/C(=C/c2ccc(F)cc2)SC1=S (stereo unspecified),0.1,30.5,-3.2,35.5,-10.8,-3.5,.,.,
COCCCNC(=S)Nc1ccc2nc3n(c(=O)c2c1)CCCCC3,-0.6,3.1,-0.7,11.3,-1.8,0.5,.,.,
Cc1ccc(C2=CC(=O)C[C@H](c3ccc4c(c3)OCO4)C2)cc1,1.3,41.7,.,22.9,-2.9,.,.,.,
Cc1cc(O)c(C(C)C)cc1N=Nc1ccccc1C(=O)O,76.2*,26.0,49.5,2.9,-1.5,4.0,.,.,Rh123 counter=51.8*
CC(=O)NC(c1cccs1)c1cc(Cl)c2ccccc2c1O (stereo unspecified),3.6,35.6,.,6.4,-6.8,.,.,.,
CCN(CC)CCn1c(=N)n(CCOc2ccccc2)c2ccccc21,77.5*,41.0,-4.2,50.0*,-1.0,-4.4,60.6*,62.0*,Rh123 counter=2.1;MPTP swell DR=i;MPTP cs DR=33*
COc1cccc(-c2csc3ncnc(Sc4nnnn4C)c23)c1,-2.3,.,.,97.9*,-2.5,.,79.7*,20.2,
